Results published in the supplement of paper PMC6555819.

Assays:
Assay in all cases: PBM binding z-score (relative to random genomic background probes); higher = stronger binding; sequences stand for … in GC…GCGATTGACAGCGTAGAATGAAGG
[1] = tested on: FXR:RXRa (NR concentration 270 nM, RXRa partner concentration 90 nM)
Outline: (§1)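 Ligand-free nuclear receptor dimers were applied to custom Agilent 4×180K protein-binding microarrays whose double-stranded probes carried direct-repeat seeds, single-nucleotide variants, half-site ablations and random human genomic background sequences in 34-nt variable regions. Incubation lasted 1 h. Binding z-scores were computed against the random background probes from regression-normalized fluorescence.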

[2] = tested on: LXRa:RXRa (NR concentration 270 nM, RXRa partner concentration 90 nM)
Outline: as §1

[3] = tested on: LXRa homodimer (NR concentration 270 nM)
Outline: as §1

[4] = tested on: LXRb:RXRa (NR concentration 270 nM, RXRa partner concentration 90 nM)
Outline: as §1

[5] = tested on: LXRb homodimer (NR concentration 270 nM)
Outline: as §1

[6] = tested on: PPARa:RXRa (NR concentration 270 nM, RXRa partner concentration 90 nM)
Outline: as §1

[7] = tested on: PPARg:RXRa (NR concentration 180 nM, RXRa partner concentration 90 nM)
Outline: as §1

[8] = tested on: PPARg:RXRa 270nM:90nM, anti-RXR (NR concentration 270 nM, RXRa partner concentration 90 nM)
Outline: as §1

[9] = tested on: PPARg:RXRa 30nM:10nM, anti-RXR (NR concentration 30 nM, RXRa partner concentration 10 nM)
Outline: as §1

[10] = tested on: PPARg:RXRa 90nM:30nM, anti-RXR (NR concentration 90 nM, RXRa partner concentration 30 nM)
Outline: as §1

[11] = tested on: PPARg:RXRa DBDmut IVT, anti-RXR (DBD mutation: RXRa K156A/R161A, NR concentration 270 nM, RXRa partner concentration 90 nM)
Outline: as §1

[12] = tested on: PPARg:RXRa IVT, anti-PPARg (NR concentration 270 nM, RXRa partner concentration 90 nM)
Outline: as §1

[13] = tested on: PPARg DBDmut:RXRa IVT, anti-PPARg (DBD mutation: PPARg1 K132A/R137A, NR concentration 270 nM, RXRa partner concentration 90 nM)
Outline: as §1

[14] = tested on: PPARg DBDmut IVT, anti-PPARg (DBD mutation: PPARg1 K132A/R137A, NR concentration 270 nM)
Outline: as §1

[15] = tested on: PPARg homodimer (NR concentration 180 nM)
Outline: as §1

[16] = tested on: PXR:RXRa (NR concentration 270 nM, RXRa partner concentration 90 nM)
Outline: as §1

[17] = tested on: PXR homodimer (NR concentration 270 nM)
Outline: as §1

[18] = tested on: RARa:RXR (NR concentration 270 nM, RXRa partner concentration 90 nM)
Outline: as §1

[19] = tested on: RARa homodimer (NR concentration 270 nM)
Outline: as §1

[20] = tested on: RARb:RXRa (NR concentration 270 nM, RXRa partner concentration 90 nM)
Outline: as §1

Sequence	PBM binding z-score [1]	PBM binding z-score [2]	PBM binding z-score [3]	PBM binding z-score [4]	PBM binding z-score [5]	PBM binding z-score [6]	PBM binding z-score [7]	PBM binding z-score [8]	PBM binding z-score [9]	PBM binding z-score [10]	PBM binding z-score [11]	PBM binding z-score [12]	PBM binding z-score [13]	PBM binding z-score [14]	PBM binding z-score [15]	PBM binding z-score [16]	PBM binding z-score [17]	PBM binding z-score [18]	PBM binding z-score [19]	PBM binding z-score [20]
CCACGGAGGACAGAAGGTCAGAGCTGTCCGCTTT	1.39	1.72	-0.0316	1.33	-0.786	2.11	0.277	0.736	-0.771	0.384	0.376	0.519	-0.839	-1.85	0.926	1.56	-0.17	2.2	-0.0117	3.21
TAGCCTAGGTCATTGGGCCAATATAGTACGCATC	4.69	3.66	1.13	2.95	0.235	4.38	4.57	4.16	1.53	3.46	3.03	4.13	0.385	0.532	1.58	1.83	-0.353	2.69	-0.0412	3.6
TCGACTAGGTTAGGGGCATTCAGAATGGCGTCGA	0.141	0.372	-0.304	0.803	-0.322	1.38	1.35	2.49	1.74	2.17	2.47	1.86	0.0313	-0.271	0.688	0.539	-0.0457	0.602	-0.239	1.26
GCGACTGGGGGAAAGCAGGTTACCATAAGGTTGG	0.271	0.375	-0.178	1.5	2.74	1.75	0.956	1.47	0.539	1.33	2.14	3.37	1.81	2.84	0.279	0.944	0.0746	1.14	-0.282	0.616
